PubChem BioAssay (NCATS)
Results filed as inconclusive are left out. Calls of active or inactive are those of the source. Calls follow the shape of the dose curve; as a rule, active = well fitted curve in the direction sought with a large enough effect; inconclusive = small, poorly fitted or top-dose-only effect, or another doubt; inactive = no such curve, though single readings can be large; an effect the other way counts as inactive or inconclusive.

Columns and labels:
[1] = target: ATP-dependent 6-phosphofructokinase (Trypanosoma brucei brucei) (UniProt O15648); assay: qHTS Assay to Find Inhibitors of T. brucei phosphofructokinase: hit validation (AID 492961);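 also: luminescence reports ADP formed as PFK phosphorylates fructose-6-phosphate with ATP; % is scaled to controls: 0 for no effect and ±100 for the full control effect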
Summary of the method: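 Compounds titrated; %activity normalized to 0x and 1x enzyme controls, curve-fitted. Readout: ADP-Glo luminescence after 45 min room-temperature reaction of 1.25 nM PFK, 0.1 mM ATP, 0.5 mM F6P, pH 8.0.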

[2] = qHTS profiling for inhibitors of Plasmodium falciparum proliferation (AID 504749); also: potency is read from the fitted curve at half-maximal effect;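 as to activity, negative = inhibition: 0% = DMSO vehicle and full inhibition = artemisinin control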; as to all read-outs here: nearly all actives have a fitted effect of over 60% in size; settings: P. falciparum in erythrocytes, SYBR Green DNA, 72 h; for activity, negative = inhibition: at 28.7 µM (top of the series)
Summary of the method: (§1)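 Each compound contacts P. falciparum-infected red blood cells for 72 h at 37 C; lysis buffer (Tris, EDTA, saponin, Triton X, SYBR Green I) is added and fluorescence measured next morning; values normalized to controls.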

[3] = tested on: AA1029; assay: as above; settings: P. falciparum in erythrocytes, SYBR Green DNA, 72 h; series mostly up to 28.7 µM
Summary of the method: as §1

[4] = tested on: AS120; assay: as above; settings: P. falciparum in erythrocytes, SYBR Green DNA, 72 h; series mostly up to 28.7 µM
Summary of the method: as §1

[5] = tested on: ATS189; assay: as above; settings: P. falciparum in erythrocytes, SYBR Green DNA, 72 h; series mostly up to 28.7 µM
Summary of the method: as §1

[6] = tested on: CP185; assay: as above; settings: P. falciparum in erythrocytes, SYBR Green DNA, 72 h; series mostly up to 28.7 µM
Summary of the method: as §1

[7] = tested on: CP211; assay: as above; settings: P. falciparum in erythrocytes, SYBR Green DNA, 72 h; series mostly up to 28.7 µM
Summary of the method: as §1

[8] = tested on: CP217; assay: as above; settings: P. falciparum in erythrocytes, SYBR Green DNA, 72 h; series mostly up to 28.7 µM
Summary of the method: as §1

[9] = tested on: CP238; assay: as above; settings: P. falciparum in erythrocytes, SYBR Green DNA, 72 h; series mostly up to 28.7 µM
Summary of the method: as §1

[10] = tested on: CP252; assay: as above; settings: P. falciparum in erythrocytes, SYBR Green DNA, 72 h; series mostly up to 28.7 µM
Summary of the method: as §1

[11] = tested on: CP262; assay: as above; settings: P. falciparum in erythrocytes, SYBR Green DNA, 72 h; series mostly up to 28.7 µM
Summary of the method: as §1

[12] = tested on: CP265; assay: as above; settings: P. falciparum in erythrocytes, SYBR Green DNA, 72 h; series mostly up to 28.7 µM
Summary of the method: as §1

[13] = tested on: CP269; assay: as above; settings: P. falciparum in erythrocytes, SYBR Green DNA, 72 h; series mostly up to 28.7 µM
Summary of the method: as §1

[14] = tested on: CP286; assay: as above; settings: P. falciparum in erythrocytes, SYBR Green DNA, 72 h; series mostly up to 28.7 µM
Summary of the method: as §1

[15] = tested on: CP329; assay: as above; settings: P. falciparum in erythrocytes, SYBR Green DNA, 72 h; series mostly up to 28.7 µM
Summary of the method: as §1

[16] = tested on: DFO2036; assay: as above; settings: P. falciparum in erythrocytes, SYBR Green DNA, 72 h; series mostly up to 28.7 µM
Summary of the method: as §1

[17] = tested on: ECU; assay: as above; settings: P. falciparum in erythrocytes, SYBR Green DNA, 72 h; series mostly up to 28.7 µM
Summary of the method: as §1

[18] = tested on: FAB9; assay: as above; settings: P. falciparum in erythrocytes, SYBR Green DNA, 72 h; series mostly up to 28.7 µM
Summary of the method: as §1

[19] = tested on: N140; assay: as above; settings: P. falciparum in erythrocytes, SYBR Green DNA, 72 h; series mostly up to 28.7 µM
Summary of the method: as §1

[20] = tested on: TAB109; assay: as above; settings: P. falciparum in erythrocytes, SYBR Green DNA, 72 h; series mostly up to 28.7 µM
Summary of the method: as §1

ATP-dependent 6-phosphofructokinase (Trypanosoma brucei brucei), sequence (O15648 whole entry, looked up): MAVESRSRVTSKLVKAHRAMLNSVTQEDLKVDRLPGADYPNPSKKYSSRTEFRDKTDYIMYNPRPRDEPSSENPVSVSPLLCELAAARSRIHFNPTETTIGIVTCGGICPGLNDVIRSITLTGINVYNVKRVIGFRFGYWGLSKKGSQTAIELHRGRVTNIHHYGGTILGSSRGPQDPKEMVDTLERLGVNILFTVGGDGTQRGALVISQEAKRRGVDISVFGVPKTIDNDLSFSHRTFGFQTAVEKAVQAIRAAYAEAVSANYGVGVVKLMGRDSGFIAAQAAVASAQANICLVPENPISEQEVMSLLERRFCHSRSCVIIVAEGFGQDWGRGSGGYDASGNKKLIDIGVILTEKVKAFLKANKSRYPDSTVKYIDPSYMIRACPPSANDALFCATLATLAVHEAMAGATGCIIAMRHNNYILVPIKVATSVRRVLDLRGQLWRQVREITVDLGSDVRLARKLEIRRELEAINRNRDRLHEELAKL

CCCCCOC(=O)Nc1nc(=O)n(C2O[C@H](C)[C@@H](O)[C@@H]2O)cc1F (some centres undefined)
inactive: Potency [1] | activity, negative = inhibition ([2]; parasite line A) -10.4% | activity, negative = inhibition ([2]; parasite line B) 12.5% | Potency [3] | Potency [4] | Potency [5] | Potency [6] | Potency [7] | Potency [8] | Potency [9] | Potency [10] | Potency [11] | Potency [12] | Potency [13] | Potency [14] | Potency [15] | Potency [16] | Potency [17] | Potency [18] | Potency [19] | Potency [20]

CCC(C(=O)C(C)C(O)C(C)CCc1ccc(C)c(O)c1C(=O)O)C1OC(CC)(C2CC[C@@](O)(CC)C(C)O2)CC1C (some centres undefined)
inactive: Potency [1]
active: Potency ([2]; parasite line A) 794 nM | Potency ([2]; parasite line B) 1120 nM | Potency [3] 708 nM | Potency [4] 398 nM | Potency [5] 1260 nM | Potency [6] 1120 nM | Potency [7] 536 nM | Potency [8] 1000 nM | Potency [9] 1000 nM | Potency [10] 794 nM | Potency [11] 953 nM | Potency [12] 891 nM | Potency [13] 757 nM | Potency [14] 631 nM | Potency [15] 757 nM | Potency [16] 1000 nM | Potency [17] 708 nM | Potency [18] 2000 nM | Potency [19] 562 nM | Potency [20] 891 nM

O=C(O)C(O)c1ccccc1 (centres undefined)
inactive: Potency [1] | activity, negative = inhibition ([2]; parasite line A) 2.53% | activity, negative = inhibition ([2]; parasite line B) 10.7% | Potency [3] | Potency [4] | Potency [5] | Potency [6] | Potency [7] | Potency [8] | Potency [9] | Potency [10] | Potency [11] | Potency [12] | Potency [13] | Potency [14] | Potency [15] | Potency [16] | Potency [17] | Potency [18] | Potency [19] | Potency [20]

Cc1onc(-c2c(F)cccc2Cl)c1C(=O)NC1C(=O)N2C1SC(C)(C)C2C(=O)O (centres undefined)
inactive: Potency [1] | activity, negative = inhibition ([2]; parasite line A) 3.14% | activity, negative = inhibition ([2]; parasite line B) -4.31% | Potency [3] | Potency [4] | Potency [5] | Potency [6] | Potency [7] | Potency [8] | Potency [9] | Potency [10] | Potency [11] | Potency [12] | Potency [14] | Potency [15] | Potency [16] | Potency [17] | Potency [18] | Potency [19] | Potency [20]

NC(=O)OC[C@@H]1[C@H](NC(=O)/C(=N/OCC(=O)O)c2csc(N)n2)C(=O)N1S(=O)(=O)O
inactive: Potency [1] | activity, negative = inhibition ([2]; parasite line A) -1.72% | activity, negative = inhibition ([2]; parasite line B) 1.04% | Potency [3] | Potency [4] | Potency [5] | Potency [6] | Potency [7] | Potency [8] | Potency [9] | Potency [10] | Potency [11] | Potency [12] | Potency [13] | Potency [14] | Potency [15] | Potency [16] | Potency [17] | Potency [19] | Potency [20]
active: Potency [18] 100 nM

CC(C)C(=O)OCC(=O)[C@@]12OC(C3CCCCC3)O[C@@H]1CC1C3CCC4=CC(=O)C=C[C@]4(C)C3[C@@H](O)C[C@@]12C (some centres undefined)
active: Potency ([2]; parasite line A) 794 nM | Potency ([2]; parasite line B) 562 nM | Potency [3] 891 nM | Potency [4] 794 nM | Potency [5] 891 nM | Potency [6] 794 nM | Potency [7] 1350 nM | Potency [8] 794 nM | Potency [9] 1000 nM | Potency [10] 1000 nM | Potency [12] 1000 nM | Potency [14] 794 nM | Potency [16] 501 nM | Potency [17] 1120 nM | Potency [18] 2000 nM | Potency [19] 794 nM | Potency [20] 708 nM
inactive: Potency [1]

C/C(=C(/CCO)SS/C(CCO)=C(\C)N(C=O)Cc1cnc(C)nc1N)N(C=O)Cc1cnc(C)nc1N
inactive: Potency [1] | activity, negative = inhibition ([2]; parasite line A) -6.53% | activity, negative = inhibition ([2]; parasite line B) -3.11% | Potency [3] | Potency [4] | Potency [5] | Potency [6] | Potency [7] | Potency [8] | Potency [9] | Potency [10] | Potency [11] | Potency [12] | Potency [13] | Potency [14] | Potency [15] | Potency [16] | Potency [17] | Potency [18] | Potency [19]

CC[C@@]1(O)CC2CN(CCc3c([nH]c4ccccc34)[C@](C(=O)OC)(c3cc4c(cc3OC)N(C)C3[C@@](O)(C(=O)OC)C(OC(C)=O)[C@]5(CC)C=CCN6CC[C@@]43C65)C2)C1 (some centres undefined)
inactive: Potency [1]
active: Potency ([2]; parasite line A) 2510 nM | Potency ([2]; parasite line B) 1120 nM | Potency [3] 3160 nM | Potency [4] 2820 nM | Potency [5] 3980 nM | Potency [6] 2240 nM | Potency [7] 2690 nM | Potency [8] 3550 nM | Potency [9] 3160 nM | Potency [10] 3550 nM | Potency [11] 1690 nM | Potency [12] 2240 nM | Potency [13] 3010 nM | Potency [14] 794 nM | Potency [15] 3010 nM | Potency [16] 891 nM | Potency [17] 2510 nM | Potency [19] 3550 nM | Potency [20] 3160 nM

CC1(C)CC1C(=O)N/C(=C/CCCCSCC(N)C(=O)O)C(=O)O (centres undefined)
inactive: Potency [1] | activity, negative = inhibition ([2]; parasite line A) 9.99% | activity, negative = inhibition ([2]; parasite line B) -1.88% | Potency [3] | Potency [4] | Potency [5] | Potency [6] | Potency [7] | Potency [8] | Potency [9] | Potency [10] | Potency [11] | Potency [12] | Potency [13] | Potency [14] | Potency [15] | Potency [16] | Potency [17] | Potency [18] | Potency [19] | Potency [20]

CC[C@H](C)[C@H]1O[C@]2(CC[C@@H]1C)C[C@@H]1C[C@@H](C/C=C(\C)[C@H](O[C@@H]3C[C@H](OC)[C@H](O[C@@H]4C[C@H](OC)[C@@H](O)[C@H](C)O4)[C@H](C)O3)[C@@H](C)/C=C/C=C3\CO[C@@H]4[C@H](O)C(C)=C[C@@H](C(=O)O1)[C@]34O)O2
active: Potency ([2]; parasite line A) 355 nM | Potency ([2]; parasite line B) 794 nM | Potency [3] 1000 nM | Potency [4] 1000 nM | Potency [5] 891 nM | Potency [6] 1000 nM | Potency [7] 1350 nM | Potency [8] 794 nM | Potency [9] 1260 nM | Potency [10] 794 nM | Potency [11] 1200 nM | Potency [12] 794 nM | Potency [13] 1350 nM | Potency [14] 1260 nM | Potency [15] 1350 nM | Potency [16] 794 nM | Potency [17] 891 nM | Potency [18] 3160 nM | Potency [19] 1000 nM | Potency [20] 1260 nM
inactive: Potency [1]
